Read-out in assay [1]: Protein phosphatase 2A (PPP2R4), PTPA (gene 5524)
In words: LTEA_HepaRG_PPP2R4: Life Technologies and Expression Analysis (LTEA) Assay for Protein phosphatase 2A (PPP2R4) using HepaRG (AID 2283522). The conditions noted are these: mRNA level, 48 h; actives raise or lower the signal. A digest of the protocol: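 Expression was quantified by Fluidigm qRT-PCR normalised to three housekeeping genes after 48 h treatment. Human HepaRG cells received an 8-point series from 100 µM downward by half-logs, in duplicate with 0.5% DMSO vehicle and 1 mM phenobarbital as induction control.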

Read-out in assay [2]: solute carrier (SLC22A1), SLC22A1 (gene 6580)
In words: LTEA_HepaRG_SLC22A1: Life Technologies and Expression Analysis (LTEA) Assay for solute carrier (SLC22A1) using HepaRG (AID 2283524).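 As to AC50: differentiated human HepaRG liver cells in serum-free induction medium.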 The conditions noted are these: mRNA level, 48 h; actives raise or lower the signal. Summed up: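 qRT-PCR readout (TaqMan, Fluidigm arrays) of SLC22A1 transcript, normalized to three housekeeping genes; bidirectional curve fit relative to 0.5% DMSO vehicle. Differentiated human HepaRG cells, 48 h chemical exposure, top concentration 100 uM, half-log steps, eight points.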

Read-out in assay [3]: Pyruvate Dehydrogenase Kinase 4 (PDK4), PDK4 (gene 5166)
The experiment in a line: LTEA_HepaRG_PDK4: Life Technologies and Expression Analysis (LTEA) Assay for Pyruvate Dehydrogenase Kinase 4 (PDK4) using HepaRG (AID 2283525). The conditions noted are these: mRNA level, 48 h; actives raise or lower the signal. A digest of the protocol:
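HepaRG (human liver line), 48 h chemical exposure, 8-pt half-log CRC top 100 uM, 0.5% DMSO vehicle, duplicates. Readout: TaqMan qRT-PCR of PDK4 mRNA, housekeeping-normalized; gain/loss fit relative to DMSO baseline.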

Read-out in assay [4]: NAD(P)H dehydrogenase [quinone] 1 (NQO1), NQO1 (gene 1728)
The experiment in a line: LTEA_HepaRG_NQO1: Life Technologies and Expression Analysis (LTEA) Assay for NAD(P)H dehydrogenase [quinone] 1 (NQO1) using HepaRG (AID 2283526). The conditions noted are these: mRNA level, 48 h; actives raise or lower the signal. Summed up: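 NQO1 transcript induction or loss measured by TaqMan qRT-PCR, referenced to three housekeeping genes and fitted bidirectionally against 0.5% DMSO. HepaRG cultures exposed 48 h, duplicate, eight-point half-log series, top 100 uM.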

Read-out in assay [5]: Nuclear factor erythroid 2-related factor 2 (Homo sapiens) (UniProt Q16236)
In words: LTEA_HepaRG_NFE2L2: Life Technologies and Expression Analysis (LTEA) Assay for Nuclear factor erythroid 2-related factor 2 (NFE2L2) Transcription Factor using HepaRG (AID 2283527).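 As to outcome: TaqMan qRT-PCR transcript level normalised to ACTB GAPDH and POLR2A housekeeping genes.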 The conditions noted are these: mRNA level, 48 h; actives raise or lower the signal. Summed up:
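HepaRG, 48 h dosing, 8-pt half-log series from 100 uM in 0.5% DMSO, duplicates. Read-out: NFE2L2 mRNA by qRT-PCR (ACTB/GAPDH/POLR2A normalization). Bidirectional curve fit vs DMSO baseline.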

Read-out in assay [6]: succinate dehydrogenase complex iron sulfur subunit B (SDHB), SDHB (gene 6390)
In words: LTEA_HepaRG_SDHB: Life Technologies and Expression Analysis (LTEA) Assay for succinate dehydrogenase complex iron sulfur subunit B (SDHB) using HepaRG (AID 2283528). The conditions noted are these: mRNA level, 48 h; actives raise or lower the signal. Summed up: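 HepaRG cells (~100,000/well, plated 48 h) exposed in duplicate for 48 h in serum-free induction medium to 8-point half-log series from 100 uM in 0.5% DMSO; mRNA by qRT-PCR normalised to ACTB, GAPDH, POLR2A; bidirectional fit versus DMSO.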

Read-out in assay [7]: Signal transducer and activator of transcription 3 (Homo sapiens) (UniProt P40763)
In words: LTEA_HepaRG_STAT3: Life Technologies and Expression Analysis (LTEA) Assay for Signal transducer and activator of transcription (STAT3) using HepaRG (AID 2283529). The conditions noted are these: mRNA level, 48 h; actives raise or lower the signal. A digest of the protocol: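 HepaRG, 48 h exposure, 8-pt half-log series (top 100 uM), 0.5% DMSO vehicle, duplicates. Readout: STAT3 transcript by Fluidigm qRT-PCR, housekeeping-normalized; bidirectional fit vs DMSO baseline.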

Read-out in assay [8]: solute carrier (SLCO1B1), SLCO1B1 (gene 10599)
The experiment in a line: LTEA_HepaRG_SLCO1B1: Life Technologies and Expression Analysis (LTEA) Assay for solute carrier (SLCO1B1) using HepaRG (AID 2283530). The conditions noted are these: mRNA level, 48 h; actives raise or lower the signal. A digest of the protocol: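 HepaRG, serum-free induction medium, 48 h dosing, 8-pt half-log from 100 uM, 0.5% DMSO vehicle, duplicates. Readout: SLCO1B1 mRNA, qRT-PCR, ACTB/GAPDH/POLR2A normalization; up or down fit vs DMSO.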

Read-out in assay [9]: Transforming Growth Factor (TGFA), TGFA (gene 7039)
The experiment in a line: LTEA_HepaRG_TGFA: Life Technologies and Expression Analysis (LTEA) Assay for Transforming Growth Factor (TGFA) using HepaRG (AID 2283532). The conditions noted are these: mRNA level, 48 h; actives raise or lower the signal. Summed up: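 qRT-PCR read-out of TGFA transcript, normalized to three housekeeping genes, fitted bidirectionally against 0.5% DMSO baseline. Human HepaRG cultures received chemicals for 48 h at eight half-log concentrations, top 100 uM.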

Read-out in assay [10]: Transforming Growth Factor (TGFB1), TGFB1 (gene 7040)
In words: LTEA_HepaRG_TGFB1: Life Technologies and Expression Analysis (LTEA) Assay for Transforming Growth Factor (TGFB1) Transporter using HepaRG (AID 2283533). The conditions noted are these: mRNA level, 48 h; actives raise or lower the signal. A digest of the protocol:
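HepaRG, 48 h post-plating, switched to serum-free induction medium; chemicals 100 uM top, half-log, 8 pts, 0.5% DMSO, dup; 48 h exposure; RNA → Fluidigm TaqMan qRT-PCR; norm ACTB/GAPDH/POLR2A; bidirectional fit vs DMSO.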

Read-out in the next assay: TIMP1, TIMP1 (gene 7076)
The experiment in a line: LTEA_HepaRG_TIMP1: Life Technologies and Expression Analysis (LTEA) Assay for TIMP1 using HepaRG (AID 2283534). The conditions noted are these: mRNA level, 48 h; actives raise or lower the signal. A digest of the protocol: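 Readout is TIMP1 mRNA level measured by qRT-PCR and normalized to three housekeeping genes. Human HepaRG cells were treated for 48 h in duplicate at eight concentrations up to 100 uM (0.5% DMSO); gain or loss fitted against DMSO.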

Read-out in assay [11]: Thyroid Hormone Responsive (THRSP), THRSP (gene 7069)
The experiment in a line: LTEA_HepaRG_THRSP: Life Technologies and Expression Analysis (LTEA) Assay for Thyroid Hormone Responsive (THRSP) using HepaRG (AID 2283536). The conditions noted are these: mRNA level, 48 h; actives raise or lower the signal. A digest of the protocol:
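qRT-PCR read-out (Fluidigm TaqMan), housekeeping-normalized (ACTB/GAPDH/POLR2A). HepaRG, 48 h chemical exposure, 8-pt half-log series from 100 uM in 0.5% DMSO, duplicates. Bidirectional curve fit vs 0.5% DMSO baseline.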

Read-out in assay [12]: Cellular tumor antigen p53 (Homo sapiens) (UniProt P04637)
The experiment in a line: LTEA_HepaRG_TP53: Life Technologies and Expression Analysis (LTEA) Assay for Tumor Protein P53 (TP53) using HepaRG (AID 2283537). The conditions noted are these: mRNA level, 48 h; actives raise or lower the signal. Summed up:
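Differentiated HepaRG cells in serum-free induction medium exposed 48 h in duplicate to 8 half-log concentrations, top 100 uM, 0.5% DMSO. TP53 mRNA by TaqMan qRT-PCR (Fluidigm), normalized to ACTB, GAPDH, POLR2A; fitted bidirectionally versus DMSO.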

Read-out in assay [13]: UDP glucuronosyltransferase (UGT1A1), UGT1A1 (gene 54658)
In words: LTEA_HepaRG_UGT1A1: Life Technologies and Expression Analysis (LTEA) Assay for UDP glucuronosyltransferase (UGT1A1) using HepaRG (AID 2283538). The conditions noted are these: mRNA level, 48 h; actives raise or lower the signal. Summed up:
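UGT1A1 transcript level, measured by qRT-PCR with three housekeeping genes for normalization, after 48 h treatment of human HepaRG cells (0.5% DMSO, duplicates, up to 100 uM, half-log steps, 8 points). Curves fit both directions against DMSO baseline.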

Assay [14] can be described thus: LTEA_HepaRG_LDH_cytotoxicity: Cytotoxicity Assessment in the Life Technologies and Expression Analysis (LTEA) Assay (AID 2283563; active = hit-call score of the fitted dose curve at least 0.9, where 1 is the maximum;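 as to AC50: LDH activity released into spent culture medium as a marker of cell death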). A digest of the protocol:
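Cells were thawed and plated for 48 h. Medium was then replaced with serum-free induction medium. Chemicals (8 half-log points, maximum 100 uM, 0.5% DMSO) were added in duplicate for 48 h, after which spent medium was assayed for LDH.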

Read-out in assay [15]: sulfotransferase 2A1 (SULT2A1), SULT2A1 (gene 6822)
In words: LTEA_HepaRG_SULT2A1: Life Technologies and Expression Analysis (LTEA) Assay for sulfotransferase 2A1 (SULT2A1) using HepaRG (AID 2283531). The conditions noted are these: mRNA level, 48 h; actives raise or lower the signal. Summed up: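 Transcript levels of SULT2A1, quantified by qRT-PCR and normalized to three housekeeping genes, serve as the readout. Human HepaRG cultures receive test chemicals for 48 h at up to 100 uM in half-log steps, with 0.5% DMSO vehicle.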

Read-out in assay [16]: Phosphatase and tensin (PTEN), PTEN (gene 5728)
In words: LTEA_HepaRG_PTEN: Life Technologies and Expression Analysis (LTEA) Assay for Phosphatase and tensin (PTEN) using HepaRG (AID 2283523). The conditions noted are these: mRNA level, 48 h; actives raise or lower the signal. Summed up: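 HepaRG, 48 h exposure, 8-pt half-log series from 100 uM top, 0.5% DMSO vehicle, duplicates. Readout: Fluidigm qRT-PCR of PTEN transcript; housekeeping normalization (ACTB, GAPDH, POLR2A). Gain or loss fitted relative to DMSO baseline.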

Read-out in assay [17]: Tumor necrosis factor receptor 1 (TNFRSF1A), TNFRSF1A (gene 7132)
The experiment in a line: LTEA_HepaRG_TNFRSF1A: Life Technologies and Expression Analysis (LTEA) Assay for Tumor necrosis factor receptor 1 (TNFRSF1A) using HepaRG (AID 2283535). The conditions noted are these: mRNA level, 48 h; actives raise or lower the signal. A digest of the protocol:
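Read-out is TNFRSF1A transcript level by TaqMan qRT-PCR, normalized to three housekeeping genes, scored as gain or loss of signal versus 0.5% DMSO. Human HepaRG cells received test chemicals for 48 h at up to 100 uM (half-log series).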

The text below walks through data of PubChem BioAssay (EPA / NIEHS).

Structures are written as SMILES. Values joined by “and” are separate entries in the source; they are usually repeats but may differ in a detail not shown here. Equal values may be shown once. More than one record can exist for a structure, and the calls need not agree. Active and inactive are the calls of the source. The calls were made as follows, unless noted: active = hit-call score of the fitted dose curve at least 0.9, where 1 is the maximum; inactive = score below 0.9.

Chain of Nuclear factor erythroid 2-related factor 2 (Homo sapiens) (Q16236 whole entry, looked up): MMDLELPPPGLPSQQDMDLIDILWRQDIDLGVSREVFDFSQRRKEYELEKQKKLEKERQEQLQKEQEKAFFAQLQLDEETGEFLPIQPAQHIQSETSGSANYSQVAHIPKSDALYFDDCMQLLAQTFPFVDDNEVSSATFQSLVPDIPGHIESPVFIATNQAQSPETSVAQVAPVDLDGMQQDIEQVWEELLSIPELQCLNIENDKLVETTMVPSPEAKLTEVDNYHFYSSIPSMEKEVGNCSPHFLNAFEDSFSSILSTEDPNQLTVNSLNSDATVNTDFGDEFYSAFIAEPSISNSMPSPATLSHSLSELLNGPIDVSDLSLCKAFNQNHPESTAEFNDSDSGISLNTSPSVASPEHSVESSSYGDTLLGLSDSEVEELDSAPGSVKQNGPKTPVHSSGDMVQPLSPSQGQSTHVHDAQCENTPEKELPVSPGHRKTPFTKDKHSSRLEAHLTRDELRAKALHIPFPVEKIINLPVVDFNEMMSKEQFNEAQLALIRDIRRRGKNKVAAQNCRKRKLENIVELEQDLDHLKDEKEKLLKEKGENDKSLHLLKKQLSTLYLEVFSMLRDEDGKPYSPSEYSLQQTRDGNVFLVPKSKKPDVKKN
Chain of Signal transducer and activator of transcription 3 (Homo sapiens) (P40763 whole entry, looked up): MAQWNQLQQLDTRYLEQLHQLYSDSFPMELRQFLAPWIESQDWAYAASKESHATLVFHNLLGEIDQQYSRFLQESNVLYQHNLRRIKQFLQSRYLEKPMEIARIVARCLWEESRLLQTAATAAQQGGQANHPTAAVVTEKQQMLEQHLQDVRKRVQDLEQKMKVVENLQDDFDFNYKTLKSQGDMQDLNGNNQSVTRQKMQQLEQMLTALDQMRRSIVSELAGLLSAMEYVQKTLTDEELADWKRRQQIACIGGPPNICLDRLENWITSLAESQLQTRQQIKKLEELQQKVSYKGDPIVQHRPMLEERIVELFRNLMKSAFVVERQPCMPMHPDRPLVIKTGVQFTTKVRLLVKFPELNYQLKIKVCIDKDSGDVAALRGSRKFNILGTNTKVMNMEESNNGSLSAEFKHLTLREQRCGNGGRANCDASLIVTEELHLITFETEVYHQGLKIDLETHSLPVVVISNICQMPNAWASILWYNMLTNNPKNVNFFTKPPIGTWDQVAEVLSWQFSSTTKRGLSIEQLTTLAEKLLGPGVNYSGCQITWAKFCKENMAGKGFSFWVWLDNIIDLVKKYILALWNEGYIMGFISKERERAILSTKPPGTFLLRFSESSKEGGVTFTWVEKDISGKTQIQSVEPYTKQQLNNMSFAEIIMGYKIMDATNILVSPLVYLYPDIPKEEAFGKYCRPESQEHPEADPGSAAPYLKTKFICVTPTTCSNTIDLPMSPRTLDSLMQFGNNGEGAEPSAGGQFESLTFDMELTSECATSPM
Chain of Cellular tumor antigen p53 (Homo sapiens) (P04637 whole entry, looked up): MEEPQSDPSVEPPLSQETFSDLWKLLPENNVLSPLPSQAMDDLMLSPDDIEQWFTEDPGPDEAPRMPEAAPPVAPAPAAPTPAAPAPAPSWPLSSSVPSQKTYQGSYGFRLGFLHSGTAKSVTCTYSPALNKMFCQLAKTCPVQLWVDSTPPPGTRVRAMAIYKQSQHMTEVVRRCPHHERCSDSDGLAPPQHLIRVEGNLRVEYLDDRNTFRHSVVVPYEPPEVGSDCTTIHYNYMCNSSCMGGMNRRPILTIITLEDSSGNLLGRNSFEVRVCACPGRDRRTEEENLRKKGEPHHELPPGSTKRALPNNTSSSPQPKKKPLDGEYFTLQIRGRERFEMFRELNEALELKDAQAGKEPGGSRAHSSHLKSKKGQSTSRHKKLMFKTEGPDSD

`Oc1ccc(Cl)cc1Cc1ccccc1`: the outcome in assay [1], in assay [2], in [3], in assay [4], in assay [5] and in [6] was inactive. In addition, the outcome in [7] was “inactive”; in [8], “inactive”; in assay [9], “inactive”; in assay [10], “inactive”; with TIMP1, TIMP1 (gene 7076), “inactive”; in assay [12], “inactive”. The result in [13] was inactive. Further, the AC50 in assay [2] is 91.8 µM (active) and 91.6 µM (active); in [3] it was 76.8 µM (active) and 83.6 µM (active); in assay [8], 81.5 µM (active); in [11], 78.1 µM (active) and 50.5 µM (active) and 87.7 µM (active); in [14] it was 91.5 µM (active) and 93.3 µM (active) and 94.7 µM (active).

On to `Cc1[nH]c(=O)n(C(C)(C)C)c(=O)c1Cl`, for which the compound was classed as inactive in assay [1], in assay [2], in assay [3], in assay [4], in [6] and in assay [7]. Also, the outcome in assay [8] was “inactive”; in [15] it was “inactive”; in assay [9], “inactive”; in [10] it was “inactive”; with TIMP1, TIMP1 (gene 7076) it was “inactive”; in [14] it was “inactive”. Moreover, the AC50 in assay [5] was 50 µM (active); in assay [11], 50 µM (active); in assay [13], 31 µM (active).

For `O=S1OCC2C(CO1)C1(Cl)C(Cl)=C(Cl)C2(Cl)C1(Cl)Cl` (stereo not given), the result in assay [1], in assay [16], in assay [3], in assay [4], in [5] and in assay [6] was inactive. In addition, the outcome in assay [7] is “inactive”; in [9], “inactive”; in the assay with TIMP1, TIMP1 (gene 7076), “inactive”; in assay [17] it was “inactive”; in assay [13], “inactive”. The AC50 in [2] is 63 µM (active); in assay [8], 20.8 µM (active); in [10], 72.1 µM (active); in assay [11], 41.7 µM (active); in assay [12], 70.2 µM (active); in [14], 94 µM (active).

In general, AC50 refers to the concentration giving half of the maximal activity seen.
